# According to the supplement of paper PMC8728848:
# Only a selection was taken, and the strongest signals are over-represented in it overall.
# How the values were obtained:
# Experiment in all cases: glycan array binding signal (z-score within array); higher = stronger binding
# Details in all cases: glycan notation: IUPAC condensed, linker removed
# [1] = target: Fuc(a1-2)Gal(b1-4)GlcNAc(b1-2)Man
# How it was run: (§1)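 The binding signal is a Z-score computed within each array and averaged over linkers. Arrays of the same protein sequence at different concentrations or buffers were also averaged together. Data originate from 3228 arrays in the Consortium for Functional Glycomics database, kept only where the protein sequence was available.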
# [2] = target: Fuc(a1-2)Gal(b1-4)[Fuc(a1-3)]GlcNAc(b1-2)[Fuc(a1-2)Gal(b1-4)[Fuc(a1-3)]GlcNAc(b1-4)]Man(a1-3)[Fuc(a1-2)Gal(b1-4)[Fuc(a1-3)]GlcNAc(b1-2)Man(a1-6)]Man(b1-4)GlcNAc(b1-4)GlcNAc
# How it was run: as §1
# [3] = target: Fuc(a1-2)Gal6S(b1-4)Glc6S
# How it was run: as §1
# [4] = target: Fuc(a1-2)[Gal(a1-3)]Gal(b1-3)GalNAc
# How it was run: as §1
# [5] = target: Fuc(a1-2)[Gal(a1-3)]Gal(b1-4)GlcNAc(b1-2)Man(a1-3)[Fuc(a1-2)[Gal(a1-3)]Gal(b1-4)GlcNAc(b1-2)Man(a1-6)]Man(b1-4)GlcNAc(b1-4)[Fuc(a1-6)]GlcNAc
# How it was run: as §1
# [6] = target: Fuc(a1-2)[Gal(a1-4)]Gal(b1-4)GlcNAc
# How it was run: as §1
# [7] = target: Fuc(a1-2)[GalNAc(a1-3)]Gal(b1-4)GlcNAc(b1-6)GalNAc
# How it was run: as §1
# [8] = target: Fuc(a1-3)[Gal(b1-4)]GlcNAc
# How it was run: as §1
# [9] = target: Fuc(a1-3)[Gal(b1-4)]GlcNAc(b1-3)Gal(b1-4)[Fuc(a1-3)]GlcNAc
# How it was run: as §1
# [10] = target: Fuc(a1-3)[Gal(b1-4)]GlcNAc(b1-3)Gal(b1-4)[Fuc(a1-3)]GlcNAc(b1-3)Gal(b1-4)[Fuc(a1-3)]GlcNAc
# How it was run: as §1
# [11] = target: Fuc(a1-3)[Gal(b1-4)]GlcNAc(b1-4)Gal(b1-4)[Fuc(a1-3)]GlcNAc(b1-4)Gal(b1-4)[Fuc(a1-3)]GlcNAc
# How it was run: as §1
# Fuc(a1-4)GlcNAc = target: Fuc(a1-4)GlcNAc
# How it was run: as §1
# [12] = target: Gal(a1-3)Gal(b1-3)[Fuc(a1-4)]GlcNAc(b1-2)Man(a1-3)[Gal(a1-3)Gal(b1-3)[Fuc(a1-4)]GlcNAc(b1-2)Man(a1-6)]Man(b1-4)GlcNAc(b1-4)GlcNAc
# How it was run: as §1
# [13] = target: Gal(a1-3)[Gal(a1-4)]Gal(b1-4)GlcNAc
# How it was run: as §1
# [14] = target: Gal(a1-4)Gal(b1-3)GlcNAc(b1-2)Man(a1-3)[Gal(a1-4)Gal(b1-3)GlcNAc(b1-2)Man(a1-6)]Man(b1-4)GlcNAc(b1-4)GlcNAc
# How it was run: as §1
# Gal(b1-3)Gal = target: Gal(b1-3)Gal
# How it was run: as §1
# Gal(b1-3)GalNAc = target: Gal(b1-3)GalNAc
# How it was run: as §1
# [15] = target: Gal(b1-3)[Neu5Ac(a2-6)]GalNAc
# How it was run: as §1
# [16] = target: Gal(b1-3)[Neu5Ac(a2-6)]GlcNAc(b1-4)Gal(b1-4)Glc
# How it was run: as §1
# [17] = target: Gal(b1-4)GlcNAc(b1-2)Man(a1-3)[Gal(b1-4)GlcNAc(b1-2)Man(a1-6)][Gal(b1-4)GlcNAc(b1-4)]Man(b1-4)GlcNAc(b1-4)[Fuc(a1-6)]GlcNAc
# How it was run: as §1
# [18] = target: Gal(b1-4)GlcNAc(b1-2)Man(a1-3)[Man(a1-6)]Man(b1-4)GlcNAc(b1-4)GlcNAc
# How it was run: as §1
# [19] = target: Gal(b1-4)GlcNAc(b1-3)Gal(b1-4)GlcNAc(b1-2)Man(a1-3)[Gal(b1-4)GlcNAc(b1-3)Gal(b1-4)GlcNAc(b1-2)Man(a1-6)]Man(b1-4)GlcNAc(b1-4)GlcNAc
# How it was run: as §1
# [20] = target: Gal(b1-4)GlcNAc(b1-3)Gal(b1-4)GlcNAc(b1-3)Gal(b1-4)GlcNAc(b1-2)Man(a1-3)[Gal(b1-4)GlcNAc(b1-3)Gal(b1-4)GlcNAc(b1-3)Gal(b1-4)GlcNAc(b1-2)Man(a1-6)]Man(b1-4)GlcNAc(b1-4)GlcNAc
# How it was run: as §1
# [21] = target: Gal(b1-4)GlcNAc(b1-3)Gal(b1-4)GlcNAc(b1-3)Gal(b1-4)GlcNAc(b1-3)Gal(b1-4)GlcNAc(b1-3)Gal(b1-4)GlcNAc(b1-2)Man(a1-3)[Gal(b1-4)GlcNAc(b1-3)Gal(b1-4)GlcNAc(b1-3)Gal(b1-4)GlcNAc(b1-3)Gal(b1-4)GlcNAc(b1-3)Gal(b1-4)GlcNAc(b1-2)Man(a1-6)]Man(b1-4)GlcNAc(b1-4)GlcNAc
# How it was run: as §1
# [22] = target: Gal(b1-4)GlcNAc(b1-3)[Fuc(a1-3)GlcNAc(b1-6)]Gal(b1-4)Glc
# How it was run: as §1
# Gal6S(b1-4)Glc = target: Gal6S(b1-4)Glc
# How it was run: as §1
# [23] = target: GalNAc(b1-4)GlcNAc(b1-2)Man(a1-3)[GalNAc(b1-4)GlcNAc(b1-2)Man(a1-6)]Man(b1-4)GlcNAc(b1-4)GlcNAc
# How it was run: as §1
# GalNAc(b1-6)GalNAc = target: GalNAc(b1-6)GalNAc
# How it was run: as §1
# GalNAc6S(b1-4)GlcNAc = target: GalNAc6S(b1-4)GlcNAc
# How it was run: as §1
# [24] = target: Glc(a1-6)Glc(a1-6)Glc(a1-6)Glc
# How it was run: as §1
# [25] = target: GlcNAc(a1-4)Gal(b1-3)GlcNAc
# How it was run: as §1
# [26] = target: GlcNAc(b1-2)Man(a1-3)[GlcNAc(b1-4)][GlcNAc(b1-2)Man(a1-6)]Man(b1-4)GlcNAc(b1-4)[Fuc(a1-6)]GlcNAc
# How it was run: as §1
# [27] = target: GlcNAc(b1-3)Gal(b1-4)GlcNAc
# How it was run: as §1
# [28] = target: GlcNAc(b1-3)Gal(b1-4)GlcNAc(b1-6)[GlcNAc(b1-3)Gal(b1-3)]GalNAc
# How it was run: as §1
# [29] = target: GlcNAc(b1-3)[GlcNAc(b1-6)]GalNAc
# How it was run: as §1
# GlcNAc(b1-6)GalNAc = target: GlcNAc(b1-6)GalNAc
# How it was run: as §1
# [30] = target: Kdn(a2-3)Gal(b1-4)[Fuc(a1-3)]GlcNAc
# How it was run: as §1
# [31] = target: Neu5Ac(a2-3)Gal(b1-4)GlcNAc(b1-3)Gal(b1-4)GlcNAc(b1-3)Gal(b1-4)GlcNAc(b1-2)Man(a1-3)[Neu5Ac(a2-3)Gal(b1-4)GlcNAc(b1-3)Gal(b1-4)GlcNAc(b1-3)Gal(b1-4)GlcNAc(b1-2)Man(a1-6)]GalNAc
# How it was run: as §1
# [32] = target: Neu5Ac(a2-3)Gal(b1-4)GlcNAc(b1-3)Gal(b1-4)GlcNAc(b1-3)GalNAc
# How it was run: as §1
# [33] = target: Neu5Ac(a2-3)Gal(b1-4)[Fuc(a1-3)]GlcNAc(b1-2)Man
# How it was run: as §1
# [34] = target: Neu5Ac(a2-6)Gal(b1-4)GlcNAc(b1-2)Man(a1-3)[GlcNAc(b1-2)Man(a1-6)]Man(b1-4)GlcNAc(b1-4)GlcNAc
# How it was run: as §1
# [35] = target: Neu5Ac(a2-6)Gal(b1-4)GlcNAc(b1-2)Man(a1-3)[GlcNAc(b1-4)][Neu5Ac(a2-6)Gal(b1-4)GlcNAc(b1-2)Man(a1-6)]Man(b1-4)GlcNAc(b1-4)GlcNAc
# How it was run: as §1
# [36] = target: Neu5Ac(a2-6)Gal(b1-4)GlcNAc(b1-2)Man(a1-3)[Neu5Ac(a2-3)Gal(b1-4)GlcNAc(b1-2)Man(a1-6)]Man(b1-4)GlcNAc(b1-4)GlcNAc
# How it was run: as §1
# [37] = target: Neu5Ac9Ac(a2-3)Gal(b1-4)GlcNAc
# How it was run: as §1
# [38] = target: Neu5Gc(a2-3)Gal(b1-4)[Fuc(a1-4)]GlcNAc
# How it was run: as §1
binder,measurement,setting,value
"MGL1 (Mus musculus), P49300 (protein) MIYENLQNSRIEEKTQEPGKAPSQSFLWRILSWTHLLLFSLGLSLLLLVVVSVIGSQNSQLRRDLGTLRATLDNTTSKIKAEFQSLDSRADSFEKGISSLKVDVEDHRQELQAGRDLSQKVTSLESTVEKREQALKTDLSDLTDHVQQLRKDLKALTCQLANLKNNGSEVACCPLHWTEHEGSCYWFSESEKSWPEADKYCRLENSHLVVVNSLEEQNFLQNRLANVVSWIGLTDQNGPWRWVDGTDFEKGFKNWAPLQPDNWFGHGLGGGEDCAHITTGGPWNDDVCQRTFRWICEMKLAKES",glycan array binding signal (z-score),[1],0.007
same,glycan array binding signal (z-score),[2],0.824
same,glycan array binding signal (z-score),[3],0.081
same,glycan array binding signal (z-score),[4],-0.265
same,glycan array binding signal (z-score),[5],-1.16
same,glycan array binding signal (z-score),[6],1.45
same,glycan array binding signal (z-score),[7],0.044
same,glycan array binding signal (z-score),[8],5.46
same,glycan array binding signal (z-score),[9],3.95
same,glycan array binding signal (z-score),[10],5.1
same,glycan array binding signal (z-score),[11],9.12
same,glycan array binding signal (z-score),Fuc(a1-4)GlcNAc,0.064
same,glycan array binding signal (z-score),[12],-0.177
same,glycan array binding signal (z-score),[13],1.06
same,glycan array binding signal (z-score),[14],2.41
same,glycan array binding signal (z-score),Gal(b1-3)Gal,-0.039
same,glycan array binding signal (z-score),Gal(b1-3)GalNAc,-0.112
same,glycan array binding signal (z-score),[15],-0.361
same,glycan array binding signal (z-score),[16],0.273
same,glycan array binding signal (z-score),[17],3.48
same,glycan array binding signal (z-score),[18],0.201
same,glycan array binding signal (z-score),[19],2.62
same,glycan array binding signal (z-score),[20],3.01
same,glycan array binding signal (z-score),[21],2.31
same,glycan array binding signal (z-score),[22],4.54
same,glycan array binding signal (z-score),Gal6S(b1-4)Glc,0.208
same,glycan array binding signal (z-score),[23],0.218
same,glycan array binding signal (z-score),GalNAc(b1-6)GalNAc,-0.374
same,glycan array binding signal (z-score),GalNAc6S(b1-4)GlcNAc,0.509
same,glycan array binding signal (z-score),[24],-0.085
same,glycan array binding signal (z-score),[25],0.26
same,glycan array binding signal (z-score),[26],0.417
same,glycan array binding signal (z-score),[27],0.138
same,glycan array binding signal (z-score),[28],-0.907
same,glycan array binding signal (z-score),[29],-0.368
same,glycan array binding signal (z-score),GlcNAc(b1-6)GalNAc,0.042
same,glycan array binding signal (z-score),[30],0.025
same,glycan array binding signal (z-score),[31],3.39
same,glycan array binding signal (z-score),[32],-0.308
same,glycan array binding signal (z-score),[33],-0.66
same,glycan array binding signal (z-score),[34],-0.089
same,glycan array binding signal (z-score),[35],-0.48
same,glycan array binding signal (z-score),[36],-0.988
same,glycan array binding signal (z-score),[37],-0.495
same,glycan array binding signal (z-score),[38],-0.153
